This is part of a sample that, as a whole, favours compounds with a hit. Of some 83,000 tested, about 20% had one in any assay.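 Treatment: one concentration, 48 hours, 96-well format. Scoring: percent growth, with anything below 10 considered active.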 The source made the active and inactive calls.
What was measured:
Assay in all cases: NCI-60 one-dose screen, 48 h (100 = growth as untreated, 0 = no growth, -100 = all killed)
Details in all cases: 10 µM unless noted
SK-MEL-2 melanoma = tested on: SK-MEL-2 melanoma
EKVX NSCLC = tested on: EKVX NSCLC
SN12C renal = tested on: SN12C renal
UO-31 renal = tested on: UO-31 renal
TK-10 renal = tested on: TK-10 renal
ACHN renal = tested on: ACHN renal
CAKI-1 renal = tested on: CAKI-1 renal
A498 renal = tested on: A498 renal
CCRF-CEM leukemia = tested on: CCRF-CEM leukemia
SR leukemia = tested on: SR leukemia
RPMI-8226 leukemia = tested on: RPMI-8226 leukemia
OVCAR-8 ovarian = tested on: OVCAR-8 ovarian
OVCAR-5 ovarian = tested on: OVCAR-5 ovarian
SK-OV-3 ovarian = tested on: SK-OV-3 ovarian
IGROV1 ovarian = tested on: IGROV1 ovarian
OVCAR-3 ovarian = tested on: OVCAR-3 ovarian
HS 578T breast = tested on: HS 578T breast
NCI/ADR-RES ovarian = tested on: NCI/ADR-RES ovarian
OVCAR-4 ovarian = tested on: OVCAR-4 ovarian

Measured: growth

O=C1/C(=C/c2ccc(Br)cc2)C=C(c2ccccc2)N1CCc1ccccc1
inactive: SK-MEL-2 melanoma 66% | EKVX NSCLC 40.1% | SN12C renal 50.1% | UO-31 renal 45% | TK-10 renal 12.6% | ACHN renal 13% | CAKI-1 renal 64.3% | A498 renal 50.8% | CCRF-CEM leukemia 101% | SR leukemia 58.6% | RPMI-8226 leukemia 101% | OVCAR-8 ovarian 17.7% | OVCAR-5 ovarian 66% | SK-OV-3 ovarian 15.4% | IGROV1 ovarian 41.9% | OVCAR-3 ovarian 42.1% | HS 578T breast 22.8% | NCI/ADR-RES ovarian 27.8%

COC(=O)CCC1=C(C)C2=NC1=CC1=NC(=CC3=NC(=Cc4[nH]c(/c(=C(/C)O)c4C)=C2)C(C(C)=O)=C3C)C(C)=C1CCC(=O)OC
inactive: SK-MEL-2 melanoma 102% | EKVX NSCLC 99.7% | SN12C renal 97.8% | UO-31 renal 100% | TK-10 renal 123% | ACHN renal 103% | CAKI-1 renal 98.8% | A498 renal 90.1% | CCRF-CEM leukemia 101% | SR leukemia 111% | RPMI-8226 leukemia 85.7% | OVCAR-8 ovarian 100% | OVCAR-5 ovarian 111% | OVCAR-4 ovarian 107% | SK-OV-3 ovarian 95.1% | IGROV1 ovarian 108% | OVCAR-3 ovarian 107% | HS 578T breast 89.1% | NCI/ADR-RES ovarian 103%

N#Cc1c(N)nc(NCCO)nc1-c1ccc(F)cc1
inactive: SK-MEL-2 melanoma 108% | EKVX NSCLC 89.9% | SN12C renal 103% | UO-31 renal 92.8% | TK-10 renal 106% | ACHN renal 100% | CAKI-1 renal 95.9% | A498 renal 89.1% | CCRF-CEM leukemia 112% | SR leukemia 99.3% | RPMI-8226 leukemia 94.1% | OVCAR-8 ovarian 99.7% | OVCAR-5 ovarian 105% | OVCAR-4 ovarian 95.6% | SK-OV-3 ovarian 84.9% | IGROV1 ovarian 102% | OVCAR-3 ovarian 110% | HS 578T breast 92.5% | NCI/ADR-RES ovarian 105%

O=C(NCCNc1cc(-c2cn(-c3ccccc3)nc2-c2cccc(O)c2)ccn1)Nc1ccccc1
active: SR leukemia 2.22%
inactive: SK-MEL-2 melanoma 86.4% | EKVX NSCLC 71.4% | SN12C renal 77.4% | UO-31 renal 58.6% | TK-10 renal 124% | ACHN renal 88.5% | CAKI-1 renal 80.1% | A498 renal 80.8% | CCRF-CEM leukemia 79.3% | RPMI-8226 leukemia 60.1% | OVCAR-4 ovarian 70.1% | SK-OV-3 ovarian 65.1% | IGROV1 ovarian 67% | OVCAR-3 ovarian 82.3% | HS 578T breast 50.5% | NCI/ADR-RES ovarian 75.4%

C#CCOc1nc(C)cc(C)c1C#N
inactive: SK-MEL-2 melanoma 111% | EKVX NSCLC 97.1% | SN12C renal 104% | UO-31 renal 86.5% | TK-10 renal 95.9% | ACHN renal 99.7% | CAKI-1 renal 90.6% | A498 renal 87.7% | CCRF-CEM leukemia 109% | SR leukemia 91.8% | RPMI-8226 leukemia 111% | OVCAR-5 ovarian 95.1% | SK-OV-3 ovarian 101% | IGROV1 ovarian 102% | OVCAR-3 ovarian 110% | HS 578T breast 101% | NCI/ADR-RES ovarian 103%

Cc1nc2c(c(N3CCCc4ccccc43)n1)CCC2
inactive: SK-MEL-2 melanoma 43.9% | EKVX NSCLC 86.4% | SN12C renal 31.5% | UO-31 renal 29.6% | TK-10 renal 57.8% | ACHN renal 18.8% | CAKI-1 renal 20.7% | RPMI-8226 leukemia 11.2% | OVCAR-8 ovarian 11% | OVCAR-5 ovarian 48.3% | OVCAR-4 ovarian 42.4% | IGROV1 ovarian 24.5% | HS 578T breast 23%
active: A498 renal -1.39% | CCRF-CEM leukemia 1.69% | SR leukemia 2.73% | SK-OV-3 ovarian 5.28% | OVCAR-3 ovarian -41.2% | NCI/ADR-RES ovarian 9.25%

O=C(Nc1cccc(Oc2nnc(Cl)c3ccccc23)c1)Nc1ccc(Cl)c(C(F)(F)F)c1
active: SK-MEL-2 melanoma -72.1% | EKVX NSCLC -6.74% | SN12C renal -71.9% | UO-31 renal -28.4% | TK-10 renal -51.5% | ACHN renal -8.47% | A498 renal -82.7% | CCRF-CEM leukemia -5.44% | SR leukemia -23.8% | RPMI-8226 leukemia -15.9% | OVCAR-8 ovarian -16.8% | OVCAR-5 ovarian -7.38% | OVCAR-4 ovarian 2% | SK-OV-3 ovarian -44.1% | IGROV1 ovarian -16.8% | OVCAR-3 ovarian -41.9% | HS 578T breast -17.2% | NCI/ADR-RES ovarian -28.2%
inactive: CAKI-1 renal 11.7%

O=Cc1ccc(O)c2ncccc12
active: CCRF-CEM leukemia -40.7% | SR leukemia -41.3% | RPMI-8226 leukemia -39.8% | OVCAR-8 ovarian 9.03% | OVCAR-4 ovarian 5.69% | IGROV1 ovarian 4% | OVCAR-3 ovarian -15.2% | NCI/ADR-RES ovarian -1%
inactive: SK-MEL-2 melanoma 71.2% | EKVX NSCLC 66.1% | SN12C renal 35.2% | UO-31 renal 34.8% | TK-10 renal 94% | ACHN renal 110% | CAKI-1 renal 48.6% | A498 renal 106% | OVCAR-5 ovarian 50.3% | SK-OV-3 ovarian 97.7% | HS 578T breast 41.6%

Cc1cc(NCc2cc(Nc3ccnc4cc(Cl)ccc34)ccc2F)nc(N2CCN(c3ccccc3)CC2)n1
inactive: SK-MEL-2 melanoma 84.5% | EKVX NSCLC 64.8% | SN12C renal 49.9% | UO-31 renal 36.1% | TK-10 renal 88.7% | ACHN renal 69.2% | CAKI-1 renal 72.3% | A498 renal 14.1% | RPMI-8226 leukemia 42.8% | OVCAR-5 ovarian 92.6% | OVCAR-4 ovarian 46.2% | SK-OV-3 ovarian 55.1% | IGROV1 ovarian 41.6% | HS 578T breast 47.9% | NCI/ADR-RES ovarian 56.5%
active: CCRF-CEM leukemia -7.8% | SR leukemia -24.6% | OVCAR-3 ovarian 5.88%

COC(=O)[C@]12CC[C@@H](C)[C@H](C)[C@@H]1C1=CC[C@@H]3[C@@]4(C)C(C=O)=C[C@@](C)(COS(C)(=O)=O)C4[C@H](O)C[C@@]3(C)[C@]1(C)CC2 (stereo not given in full)
active: SK-MEL-2 melanoma -60.7% | EKVX NSCLC -22.4% | SN12C renal -40.8% | UO-31 renal -96.6% | TK-10 renal -73.5% | ACHN renal -93.2% | CAKI-1 renal -15.6% | A498 renal -38.5% | CCRF-CEM leukemia -33.8% | SR leukemia -33.3% | RPMI-8226 leukemia -10.7% | OVCAR-8 ovarian -50.1% | OVCAR-5 ovarian -38.3% | OVCAR-4 ovarian -52.8% | SK-OV-3 ovarian -35.2% | IGROV1 ovarian -13.4% | OVCAR-3 ovarian -88.7% | HS 578T breast -30.6% | NCI/ADR-RES ovarian -1.9%

CC(C)(C)C(CCc1ccc(Cl)cc1)N1CCN(C2CCCCC2)CC1 (stereo not given)
active: SR leukemia -13.2%
inactive: SK-MEL-2 melanoma 72.9% | EKVX NSCLC 70.1% | SN12C renal 45.7% | UO-31 renal 32.6% | TK-10 renal 96.2% | ACHN renal 51.3% | CAKI-1 renal 35.8% | A498 renal 78% | CCRF-CEM leukemia 25.9% | RPMI-8226 leukemia 24.4% | OVCAR-8 ovarian 60.3% | OVCAR-5 ovarian 60.2% | OVCAR-4 ovarian 42.6% | SK-OV-3 ovarian 59.9% | IGROV1 ovarian 62.8% | OVCAR-3 ovarian 41.6% | HS 578T breast 68.9% | NCI/ADR-RES ovarian 60.6%

CC(C)CCC[C@@H](C)[C@H]1CC[C@H]2[C@@H](Nc3ccc(O)cc3)CCC[C@]12C
active: UO-31 renal 7.74% | OVCAR-4 ovarian -73.1%
inactive: SK-MEL-2 melanoma 86.1% | EKVX NSCLC 109% | SN12C renal 108% | TK-10 renal 83% | ACHN renal 78.8% | CAKI-1 renal 37.7% | A498 renal 67.6% | CCRF-CEM leukemia 32.2% | SR leukemia 71.8% | RPMI-8226 leukemia 96.6% | OVCAR-8 ovarian 97.6% | OVCAR-5 ovarian 114% | SK-OV-3 ovarian 75.3% | IGROV1 ovarian 38.8% | OVCAR-3 ovarian 84.8% | HS 578T breast 104% | NCI/ADR-RES ovarian 71.4%

CCCCCCCCCCCCCCCCCCOc1ccc(CC(=O)OCC[N+]2(C)CCCC2)cc1
inactive: SK-MEL-2 melanoma 117% | EKVX NSCLC 100% | SN12C renal 97.9% | UO-31 renal 92.4% | TK-10 renal 98.4% | ACHN renal 96.8% | CAKI-1 renal 84.9% | A498 renal 116% | CCRF-CEM leukemia 99.1% | SR leukemia 101% | RPMI-8226 leukemia 97.6% | OVCAR-8 ovarian 99.7% | OVCAR-5 ovarian 97.9% | OVCAR-4 ovarian 87.3% | SK-OV-3 ovarian 108% | IGROV1 ovarian 94.1% | OVCAR-3 ovarian 109% | HS 578T breast 95% | NCI/ADR-RES ovarian 106%

O=C(c1ccc(Nc2nccc(NCCCCNc3ccnc4cc(Cl)ccc34)n2)cc1)N1CCCCC1
inactive: SK-MEL-2 melanoma 68.7% | EKVX NSCLC 67.5% | SN12C renal 67.4% | UO-31 renal 73.9% | TK-10 renal 91.5% | ACHN renal 37.8% | CAKI-1 renal 86.1% | A498 renal 68% | OVCAR-8 ovarian 23% | OVCAR-5 ovarian 91.9% | OVCAR-4 ovarian 49% | SK-OV-3 ovarian 97.7% | IGROV1 ovarian 46.5% | OVCAR-3 ovarian 36.6% | HS 578T breast 65% | NCI/ADR-RES ovarian 89%
active: CCRF-CEM leukemia -11.8% | SR leukemia -27.3% | RPMI-8226 leukemia 8.24%

CCCCCc1nc2c(c3c1CCCC3)CCCC2
inactive: SK-MEL-2 melanoma 80% | EKVX NSCLC 77.1% | SN12C renal 93.3% | UO-31 renal 47% | TK-10 renal 77.2% | ACHN renal 82.9% | CAKI-1 renal 60.9% | A498 renal 84.3% | CCRF-CEM leukemia 59.9% | SR leukemia 31.8% | OVCAR-5 ovarian 67.2% | SK-OV-3 ovarian 80.7% | IGROV1 ovarian 61.7% | OVCAR-3 ovarian 69.8% | HS 578T breast 65% | NCI/ADR-RES ovarian 48.3%
active: RPMI-8226 leukemia 0.398%

COc1cccc(-c2nn(-c3ccccc3)cc2-c2ccnc(NCCNC(=O)c3ccccc3)c2)c1
active: SR leukemia -12.5%
inactive: SK-MEL-2 melanoma 84.7% | EKVX NSCLC 66.6% | SN12C renal 71.4% | UO-31 renal 49.7% | TK-10 renal 90.1% | ACHN renal 74.1% | CAKI-1 renal 68% | A498 renal 46.6% | CCRF-CEM leukemia 48.7% | RPMI-8226 leukemia 42.3% | OVCAR-8 ovarian 43.8% | OVCAR-5 ovarian 102% | OVCAR-4 ovarian 53.7% | SK-OV-3 ovarian 65.3% | IGROV1 ovarian 79.6% | OVCAR-3 ovarian 63.1% | HS 578T breast 68.5% | NCI/ADR-RES ovarian 46.6%

O=C(NCCCNc1cc(-c2cn(-c3ccccc3)nc2-c2cccc(O)c2)ccn1)c1ccc(F)cc1
inactive: EKVX NSCLC 48.2% | SN12C renal 55% | UO-31 renal 27.1% | TK-10 renal 60.4% | ACHN renal 51.7% | CAKI-1 renal 12.4% | A498 renal 29% | CCRF-CEM leukemia 22.3% | OVCAR-8 ovarian 36.1% | OVCAR-5 ovarian 58% | OVCAR-4 ovarian 39.8% | SK-OV-3 ovarian 30.1% | IGROV1 ovarian 45.8% | OVCAR-3 ovarian 38.4% | NCI/ADR-RES ovarian 19%
active: SK-MEL-2 melanoma -8.95% | SR leukemia -26.4% | RPMI-8226 leukemia -9.31% | HS 578T breast -16.7%
